HT1080 IDH1KD tx – kills HT-1080 cells with IDH1 knockdown | Potency, µM (series often up to 46.1 µM), most hits filed as cytotoxic | AID 686971 | HT-1080 IDH1 knockdown viability, ATP luminescence, 48 h | 2% of 360,000 active
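Using the IDH1-knockdown HT-1080 line run in the same batch and compound series as the NT line, viability after 48 h at 37 °C was determined by CellTiter-Glo luminescence and expressed as % activity.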
DT40 TDP1 no CPT – qHTS for Inhibitors of human tyrosyl-DNA phosphodiesterase 1 (TDP1): qHTS in cells in absence of CPT; DT40 Tdp1-/- hTDP1 cells, no CPT, ATP luminescence, 48 h; 15% of 420,000 active; AID 686978, 2013; Potency, µM (doses to about 46.2 µM), hits mostly inhibitors; also: nearly all actives have a fitted effect of over 55% in size
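DT40 Tdp1-/-;hTDP1 cells, no CPT (DMSO vehicle only), 400 cells/well; compounds pin-transferred; ≥48 hr, 37 °C; CellTiter-Glo 30 min RT dark, luminescence read.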
TDP1 cell CPT – growth inhibition of DT40 Tdp1-/-;hTDP1 cells with camptothecin (screen for TDP1 inhibitors). chicken DT40 Tdp1-/-;hTDP1 cells + 20 nM CPT, ATP luminescence, 48 h. Potency, µM (titrated, usually from 46.2 µM), hits mostly inhibitors. 12% of 420,000 active. AID 686979; also: nearly all actives have a fitted effect of over 55% in size
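Cell growth measured by CellTiter-Glo luminescence after a minimum 48 h, 37 C compound exposure with 20 nM CPT in Tdp1-knockout DT40 cells stably expressing hTDP1, seeded 400/well; qHTS titration format.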
HT1080NT lethal – kills 2HG-producing HT-1080-NT fibrosarcoma cells | HT-1080-NT fibrosarcoma viability, CellTiter-Glo ATP luminescence, 48 h | AID 686970 | 1.6% of 360,000 active | Potency, µM (doses to about 46.1 µM), actives largely listed as cytotoxic;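 also: NT is the 2HG producing partner of a matched IDH1 knockdown line; nearly all actives have a fitted effect of over 55% in size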
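A 48-hour cytotoxicity screen used HT-1080-NT cells plated 2 hours before compound delivery. ATP-based CellTiter-Glo luminescence measured viability, normalized to DMSO and no-cell controls.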
IL1B secr inh – inhibitors of inflammasome signaling (IL-1 beta secretion); THP-1 LPS/ATP IL-1B secretion, AlphaLISA, 16 h; active compounds read low; 4.7% of 360,000 active; activity change, % at 57.5 µM; in the data active = activity change below about -50%; inconclusive = mostly about -30% to -49%
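THP-1 cells pretreated 1 hr with compounds (up to 57.5 uM final), then stimulated with LPS (250 ng/mL final) plus ATP (1.25 mM final); secreted IL-1B measured by AlphaLISA after 16 hr, decreased signal indicating inhibition.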
Numbers stand for hits; – = inactive; ? = inconclusive; · = not tested or not shown; [ ] = remark or other dose. A selection: hits, their analogues and other compounds. The true share with any hit is near 19%. Unless noted, calls follow the shape of the dose curve; as a rule, active = well fitted curve in the direction sought with a large enough effect; inconclusive = small, poorly fitted or top-dose-only effect, or another doubt; inactive = no such curve, though single readings can be large; an effect the other way counts as inactive or inconclusive.

SMILES	HT1080 IDH1KD tx	DT40 TDP1 no CPT	TDP1 cell CPT	HT1080NT lethal	IL1B secr inh
CCn1c2ccccc2c2cc(NC(=O)c3cc(C)on3)ccc21	23µM	18µM	?	?	?
Cc1ccc(CCNC(=O)CN2C(=O)COc3ccc(S(=O)(=O)N4CCOCC4)cc32)cc1	–	–	–	–	–
COC(=O)[C@H](Cc1ccccc1)NC(=O)N1Cc2ccccc2C[C@H]1C(=O)OC	–	?	–	–	–
CCn1c(C(=O)O)c(CC(=O)Nc2ccccc2OC)c2ccccc21	–	–	–	–	–
CN(CCC#N)C(=O)COC(=O)c1c2c(nc3ccccc13)/C(=C\c1ccco1)CC2	–	13µM	20.6µM	–	-63.3
S=c1nc[nH]c2c1sc1nc(N3CCOCC3)c3c(c12)CCCC3	–	23.1µM	?	–	–
CCOc1cc(C(=O)Nc2ccc3nc(N4CCN(C)CC4)cc(C)c3c2)cc(OCC)c1OCC	·	4.6µM	18µM	·	·
O=C(Nc1ccc(S(=O)(=O)N2CCCc3ccccc32)cc1)C1CCCO1 (configuration not stated)	–	?	?	–	–
S=C(NCCc1ccccc1)N/N=C/c1cccs1	–	?	?	–	–
CC1=C(c2ccc(C)c(C)c2)S(=O)(=O)N(Cc2ccc(C(=O)NC(C)c3ccccc3)cc2)C1=O (configuration not stated)	·	–	–	·	·
CC1CCN(C(=O)c2ccc3ccccc3c2)CC1	–	–	–	–	–
CC(C)CNC(=O)C1C(=O)Nc2ccccc2C(=O)N1C1CCCCC1 (configuration not stated)	–	–	–	–	–
CCc1ccccc1NC(=O)C1CCCN1C(=O)Nc1ccc(C)cc1 (configuration not stated)	–	–	–	–	–
O=C(CCN1CCC(c2ccccc2)C1)c1ccccc1 (configuration not stated)	?	3.7µM	3.7µM	–	–
C=C(C)[C@@H]1C2=CC(C(=O)OC)=C(C[C@@H](C(=C)C)[C@H]3O[C@H]3C3=C[C@H]1OC3=O)O2	3.5µM	1.1µM	1.1µM	4µM	·
O=C(O)c1ccc(S(=O)(=O)Nc2ccc(O)c(Sc3nc4ccccc4s3)c2)cc1	–	–	–	–	–
O=S(=O)(c1ccccc1)c1cnc(-c2ccccc2)nc1N1CCCC1	–	18µM	–	–	–
C=C1CCC[C@]2(C)C[C@H]3OC(=O)C(CN(C)CC(OC)OC)[C@H]3CC12 (some centres not stated)	?	?	?	–	-92
NNC(=O)CNC(c1ccccc1)c1cc(Br)ccc1N (configuration not stated)	?	–	–	–	-72.2
Cc1ccc(-n2cc(C(C)(C)C)[nH]c2=S)cc1	–	?	?	–	–
COC(=O)C(C)N1C(=O)S/C(=C\c2cc(C)n(-c3ccccn3)c2C)C1=O (configuration not stated)	–	?	13µM	–	–
CCN1CCN(C(=S)NC(=O)c2cccc(Br)c2)CC1	–	?	?	–	–
Cc1occc1C(=O)Nc1cccc(-c2nc(CNC(=O)c3ccc(N4CCCCC4)cc3)c(C)o2)c1	·	18µM	?	·	·
O=[N+]([O-])/C(C(Cl)=C(Cl)Cl)=C(\Sc1ccccc1)N1CCCCC1	–	23.1µM	18.4µM	–	–
COCCN1C=C(C(=O)OC)C(c2ccccc2C(F)(F)F)C(C(=O)OC)=C1	–	?	?	–	–
SMILES	HT1080 IDH1KD tx	DT40 TDP1 no CPT	TDP1 cell CPT	HT1080NT lethal	IL1B secr inh
CC(=O)N1CCCc2cc(S(=O)(=O)N3CCN(c4ccccn4)CC3)ccc21	–	?	?	–	–
O=C(NCC(c1ccco1)N1CCCCC1)c1ccc(COc2ccc(Cl)cc2)cc1 (configuration not stated)	?	13µM	21µM	18µM	-75
Cc1ccc2nc(Cl)c3cc(C(=O)NCCCN(C)Cc4ccccc4)sc3c2c1	·	10µM	?	·	·
CCCCN1CC[C@H]2C=CC[C@@H](C(=O)Nc3ccc(Cl)c(C(F)(F)F)c3)[C@H]2C1=O	–	10µM	?	–	–
Cc1ccc2cccc(OCC(=O)N3CC(C)CC(C)C3)c2n1 (configuration not stated)	–	–	–	–	–
N#Cc1ccc(CN2CCN(C(=O)C3CC(=O)N(c4ccc5c(c4)OCCO5)C3)CC2)cc1 (configuration not stated)	–	?	?	–	–
CCC1CCCCN1CCCNC(=O)c1ccc2c(c1)N(Cc1cccc(C)c1)C(=O)c1ccccc1S2(=O)=O (configuration not stated)	·	?	16.4µM	·	·
COC(C/C=C\[C@H](O)[C@H](C)OCc1ccccc1)OC	–	–	–	–	–
CCOC(=O)c1cnc(SCc2nc(N)nc(Nc3ccc(F)cc3)n2)nc1N	?	?	?	–	–
CCOC(=O)C(C)(C)N(Cc1ccc(C)cc1)S(=O)(=O)c1ccc(Cl)c([N+](=O)[O-])c1	?	13µM	15µM	?	-104
CC(=O)c1cccc(S(=O)(=O)N2CCCC(c3nc4c(nnn4Cc4ccccc4Cl)c(=O)[nH]3)C2)c1 (configuration not stated)	?	–	–	–	-70
CC1Cc2ccccc2N1C(=O)CN(C)CC(=O)Nc1cccc(F)c1 (configuration not stated)	–	?	?	–	–
COc1ccc(NC(=O)c2ccc(S(=O)(=O)N(C)c3ccccc3)cc2)cn1	–	?	15µM	–	–
O=C(NCCN1CCOCC1)c1cnn(-c2ncc3c(n2)-c2ccccc2CC3)c1C1CC1	·	23µM	–[9.04 µM]	·	·
CNc1c([N+](=O)[O-])cnn1-c1ccc(C)cc1	–	–	–	–	–
C/C(=N\NC(=S)NC(C)C)c1ccc(Cl)s1	–	5.8µM	15µM	–	–
CCCc1ccc(C(=O)NNc2ccc(F)cc2)cc1	7.31µM	–	–	4.11µM	–
CC(=O)c1cccc(NC(=O)N2CCCC2C(=O)NC2CCCCC2)c1 (configuration not stated)	–	–	–	–	–
CCNc1nc(C)nc2c1cnn2C	–	–	–	–	–
Cc1ccccc1-c1cnc(C(O)c2c(C)cccc2C)[nH]1 (configuration not stated)	–	–	?	–	–
COc1ccc(-c2cn3nc(N4CCCC(C(=O)Nc5cc(C)ccc5C)C4)sc3n2)cc1 (configuration not stated)	·	16µM	23µM	·	·
Cc1cccc2sc(N(CCCN(C)C)C(=O)c3sc4ccccc4c3Cl)nc12	–	23µM	16µM	–	–
CCCCCCSc1ccc(-c2nc3ccc(C)cn3c2NC2CCCCC2)cc1	–	18µM	16µM	–	–
COc1cc(OC)cc(C(=O)N[C@H](C(=O)Nc2c(C)n(C)n(-c3ccccc3)c2=O)C(C)C)c1	–	?	?	–	–
O=C(NCc1ccccc1Cl)C1CCC(=O)N(C2CCCC2)C1 (configuration not stated)	–	–	–	–	–
Cc1cc(C)c(S(=O)(=O)ON2C(=O)c3ccccc3C2=O)cc1C	10.3µM	3.26µM	2.59µM	?	-60.9
CCOC(=O)C1(C)NC(c2cccs2)C2C(=O)N(c3ccccc3)C(=O)C21 (configuration not stated)	–	–	–	–	–

From PubChem
